Twelve compounds from PubChem BioAssay (EPA / NIEHS) can be followed below.

“And” between values parts separate entries of the source, which are not always exact repeats. Identical values can stand only once. The source holds several records for some structures; these can differ, active in one and inactive in another. The source made the active and inactive calls. The calls were made as follows: active = hit-call score of the fitted dose curve at least 0.9, where 1 is the maximum; inactive = score below 0.9.

The term AC50 denotes the concentration giving half of the maximal activity seen.

Experiment [1] can be described thus: BSK_KF3CT_SRB: Viability Assessment in the BioMAP Diversity Plus: KF3CT Assay (AID 2283069).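 Also: total protein by sulforhodamine B staining as a cytotoxicity measure; read 24 h after compound addition; fitted for both signal gain and loss against DMSO baseline.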 The following applies: primary human keratinocytes with fibroblasts. Put shortly:
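Human keratinocyte and foreskin fibroblast co-culture exposed to chemical for 24 h. Total protein measured in parallel cultures by 0.1% sulforhodamine B staining after 10% TCA fixation, read at 560 nm; bidirectional fit relative to DMSO.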

Read-out in experiment [2]: Interleukin-1 alpha (IL1a), IL1A (gene 3552)
The experiment in a line: BSK_KF3CT_IL1a: BioMAP Diversity Plus: KF3CT Assay for Interleukin-1 alpha (IL1a) Biomarker Activity (AID 2283070). The following applies: primary human keratinocytes with fibroblasts; actives raise or lower the signal. The method, boiled down: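 Primary human keratinocyte plus foreskin fibroblast co-culture, dosed and measured at 24 h in 96-well plates. IL-1a level quantified by ELISA; bidirectional fit relative to DMSO.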

Read-out in experiment [3]: TIMP metallopeptidase inhibitor 2 (TIMP2), TIMP2 (gene 7077)
Briefly: BSK_KF3CT_TIMP2: BioMAP Diversity Plus: KF3CT Assay for TIMP metallopeptidase inhibitor 2 (TIMP2) Biomarker Activity (AID 2283071). As to conditions: primary human keratinocytes with fibroblasts; actives raise or lower the signal. The method, boiled down:
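Co-culture of human primary keratinocytes and foreskin fibroblasts, measured 24 h after chemical dosing. TIMP-2 quantified by ELISA and fitted in both directions relative to DMSO. Cytotoxicity checked in parallel cultures by SRB total-protein staining.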

Read-out in experiment [4]: Transforming growth factor beta 1 (TGFb1), TGFB1 (gene 7040)
The experiment in a line: BSK_KF3CT_TGFb1: BioMAP Diversity Plus: KF3CT Assay for Transforming growth factor beta 1 (TGFb1) Biomarker Activity (AID 2283072). The following applies: primary human keratinocytes with fibroblasts; actives raise or lower the signal. The method, boiled down:
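Human keratinocyte/foreskin fibroblast co-culture; TGF-b1 measured by ELISA 24 h after dosing, fitted bidirectionally versus DMSO. Cytotoxicity checked in parallel cultures by total protein (SRB staining, 560 nm).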

Read-out in experiment [5]: C-C motif chemokine 2 (Homo sapiens) (UniProt P13500)
The experiment in a line: BSK_KF3CT_MCP1: BioMAP Diversity Plus: KF3CT Assay for Monocyte Chemoattractant Protein 1 (MCP1/CCL2) Biomarker Activity (AID 2283073). The following applies: primary human keratinocytes with fibroblasts; actives raise or lower the signal. Put shortly:
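ELISA readout of MCP-1 after 24 h chemical dosing of a human skin primary co-culture of keratinocytes and foreskin fibroblasts. Activity was fitted in both directions against DMSO.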

Read-out in experiment [6]: Matrix Metallopeptidase 9 (MMP9), MMP9 (gene 4318)
The experiment in a line: BSK_KF3CT_MMP9: BioMAP Diversity Plus: KF3CT Assay for Matrix Metallopeptidase 9 (MMP9) Biomarker Activity (AID 2283074).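 As to AC50: MMP9 protein level quantified by ELISA in the co-culture.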 The following applies: primary human keratinocytes with fibroblasts; actives raise or lower the signal. The method, boiled down: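 Human keratinocyte and foreskin fibroblast co-culture exposed to chemicals for 24 h; MMP9 biomarker measured by ELISA, bidirectional fitting relative to DMSO; cytotoxicity tracked by SRB total protein staining in parallel cultures.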

Read-out in experiment [7]: urokinase plasminogen activator (uPA), PLAU (gene 5328)
Briefly: BSK_KF3CT_uPA: BioMAP Diversity Plus: KF3CT Assay for urokinase plasminogen activator (uPA) Biomarker Activity (AID 2283075). The following applies: primary human keratinocytes with fibroblasts; actives raise or lower the signal. Put shortly: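 Primary human keratinocyte/foreskin fibroblast co-culture exposed to chemical; uPA measured by ELISA at 24 h. Bidirectional fit versus DMSO, with parallel SRB total-protein staining for cytotoxicity.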

Read-out in a further experiment: CD40, CD40 (gene 958)
The experiment in a line: BSK_LPS_CD40: BioMAP Diversity Plus: LPS Assay for CD40 Biomarker Activity (AID 2283076). The following applies: primary human HUVEC with PBMC; actives raise or lower the signal. Put shortly: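 Cells were dosed, incubated 24 h, then assayed for CD40 by ELISA. Gain or loss of signal was analysed relative to DMSO controls. The culture paired human umbilical vein endothelium with peripheral blood mononuclear cells.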

Read-out in experiment [8]: E-selectin (Homo sapiens) (UniProt P16581)
The experiment in a line: BSK_LPS_Eselectin: BioMAP Diversity Plus: LPS Assay for Eselectin Biomarker Activity (AID 2283077). The following applies: primary human HUVEC with PBMC; actives raise or lower the signal. The method, boiled down: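 Primary human vascular co-culture (endothelium plus PBMC) was dosed with chemical, then E-selectin quantified by ELISA at 24 h. Endpoint values derive from bidirectional curve fitting relative to DMSO.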

Read-out in experiment [9]: Interleukin-8 (IL8), CXCL8 (gene 3576)
Briefly: BSK_LPS_IL8: BioMAP Diversity Plus: LPS Assay for Interleukin-8 (IL8) Biomarker Activity (AID 2283078). The following applies: primary human HUVEC with PBMC; actives raise or lower the signal. Put shortly:
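Readout is IL-8 by ELISA, taken 24 h after compounds were added to LPS-stimulated endothelial/PBMC co-cultures. Both increases and decreases relative to DMSO control were scored through bidirectional fitting.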

E-selectin (Homo sapiens), sequence (P16581 whole entry, looked up): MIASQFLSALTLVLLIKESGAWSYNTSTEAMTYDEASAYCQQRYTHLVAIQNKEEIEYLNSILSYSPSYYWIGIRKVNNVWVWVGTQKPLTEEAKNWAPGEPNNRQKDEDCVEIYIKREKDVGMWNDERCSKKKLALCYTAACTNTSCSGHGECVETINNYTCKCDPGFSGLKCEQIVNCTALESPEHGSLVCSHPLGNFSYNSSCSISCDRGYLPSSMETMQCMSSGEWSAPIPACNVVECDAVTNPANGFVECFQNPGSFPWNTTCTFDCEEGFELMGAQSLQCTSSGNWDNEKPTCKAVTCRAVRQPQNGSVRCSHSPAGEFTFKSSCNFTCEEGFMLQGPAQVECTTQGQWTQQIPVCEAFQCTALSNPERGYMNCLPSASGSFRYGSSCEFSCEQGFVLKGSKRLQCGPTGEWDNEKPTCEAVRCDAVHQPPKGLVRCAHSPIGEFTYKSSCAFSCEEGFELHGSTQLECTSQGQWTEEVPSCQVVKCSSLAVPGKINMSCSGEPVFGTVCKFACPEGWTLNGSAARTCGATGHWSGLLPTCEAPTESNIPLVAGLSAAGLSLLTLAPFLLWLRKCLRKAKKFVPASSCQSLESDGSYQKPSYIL

For `CCCCC(CC)COC(=O)c1ccccc1C(=O)OCC(CC)CCCC` (configuration not stated), the result in experiment [1], in [2], in experiment [3], in experiment [4], in experiment [5] and in experiment [6] was inactive. For the same compound, the outcome in experiment [7] is “inactive”; with CD40, CD40 (gene 958), “inactive”; in experiment [8], “inactive”. Also, in experiment [9], the AC50 is 3.22 µM (active).
Regarding `COC(=O)c1ccccc1C(=O)OC`, the result in [1], in experiment [2], in experiment [3], in experiment [4], in experiment [5] and in experiment [6] was inactive. The outcome in experiment [7] was “inactive”; with CD40, CD40 (gene 958), “inactive”; in [8], “inactive”; in experiment [9] it was “inactive”.
On to `CC(Oc1ccc(Cl)cc1Cl)C(=O)O` (configuration not stated), for which the result in [1], in experiment [2], in [3], in [4], in experiment [5] and in experiment [6] was inactive. The outcome in [7] was “inactive”; with CD40, CD40 (gene 958), “inactive”; in experiment [8], “inactive”; in experiment [9], “inactive”.
On to `CC1COC(Cn2cncn2)(c2ccc(Oc3ccc(Cl)cc3)cc2Cl)O1` (configuration not stated), for which the concentration at half-maximal activity (AC50) in experiment [1] is 33.7 µM (active); in experiment [2], 38 µM (active); in [3], 26.7 µM (active); in experiment [4], 34.5 µM (active); in experiment [5], 34.4 µM (active); in experiment [6], 31.1 µM (active). For the same compound, the AC50 is 33.9 µM (active) in experiment [7]; 17.3 µM (active) in the experiment with CD40, CD40 (gene 958); 20 µM (active) in experiment [8]; 28.6 µM (active) in experiment [9].
With `C=CCC1=C(C)C(OC(=O)C2C(C=C(C)C)C2(C)C)CC1=O` (configuration not stated), the half-maximal activity concentration (AC50) was 34.7 µM (active) and 25.5 µM (active) in experiment [1]; 34.3 µM (active) and 38.6 µM (active) in [2]; 31.1 µM (active) and 32.9 µM (active) and 26.7 µM (active) in experiment [3]; 26.6 µM (active) and 33.3 µM (active) and 21 µM (active) in experiment [4]; 33.6 µM (active) and 36.4 µM (active) and 28.4 µM (active) in [5]; 33.6 µM (active) [middle of 4 runs] in experiment [6]. Besides, the half-maximal activity concentration (AC50) was 33.8 µM (active) and 33.3 µM (active) in experiment [7]; 24.2 µM (active) and 21 µM (active) and 27.6 µM (active) in the experiment with CD40, CD40 (gene 958); 31.5 µM (active) and 33.3 µM (active) and 33.1 µM (active) in experiment [8]; 32 µM (active) [middle of 4 runs] in experiment [9]. The outcome in experiment [1], in experiment [2], in experiment [3], in experiment [4], in experiment [5] and in experiment [7] was inactive. The outcome in the experiment with CD40, CD40 (gene 958) is “inactive”; in experiment [8], “inactive”.
With `C#CCOS(=O)OC1CCCCC1Oc1ccc(C(C)(C)C)cc1` (configuration not stated), the half-maximal activity concentration (AC50) in experiment [1] was 9.7 µM (active); in [2] it was 14.8 µM (active); in [3], 14 µM (active); in [5], 10.2 µM (active); in experiment [6] it was 12.1 µM (active); in experiment [7], 14.3 µM (active). Further, the AC50 with CD40, CD40 (gene 958) is 6.59 µM (active); in experiment [8] it was 4.28 µM (active); in [9] it was 6.7 µM (active). In addition, the outcome in [4] was inactive.
For `CNC(=S)S`, the result in experiment [1], in experiment [2], in experiment [3], in experiment [4], in [5] and in experiment [6] was inactive. For the same compound, the result in experiment [7] was inactive. Besides, the AC50 was 15.7 µM (active) with CD40, CD40 (gene 958); 14.7 µM (active) in [8]; 20.8 µM (active) in experiment [9].
`COc1cnc(OC)n2nc(NS(=O)(=O)c3c(OCC(F)F)cccc3C(F)(F)F)nc12`: the outcome in experiment [1], in [2], in experiment [3], in experiment [4], in [5] and in [6] was inactive. In addition, the outcome in experiment [7] is “inactive”; with CD40, CD40 (gene 958) it was “inactive”; in experiment [8], “inactive”; in [9] it was “inactive”. Also, the concentration at half-maximal activity (AC50) in experiment [7] was 29.6 µM (active); in experiment [9], 0.0793 µM (active).
Turning to `COc1nc(C)nc(NC(=O)NS(=O)(=O)c2ccccc2Cl)n1`, the result in [1], in experiment [2], in experiment [3], in experiment [4], in experiment [5] and in [6] was inactive. Further, the outcome in experiment [7] is “inactive”; with CD40, CD40 (gene 958), “inactive”; in experiment [8], “inactive”; in experiment [9], “inactive”. For the same compound, in [3], the AC50 is 31.6 µM (active).
For the compound `CCNc1nc(Cl)nc(NC(C)C)n1`, the result in [1], in experiment [2], in experiment [3], in experiment [4], in experiment [5] and in experiment [6] was inactive. In addition, the outcome in experiment [7] is “inactive”; with CD40, CD40 (gene 958) it was “inactive”; in experiment [8], “inactive”; in experiment [9], “inactive”.
Take `C=CC1(C)OC(=O)N(c2cc(Cl)cc(Cl)c2)C1=O` (configuration not stated): the result in experiment [1], in experiment [2], in [3], in [4], in experiment [5] and in experiment [6] was inactive. The outcome is “inactive” in [7]; “inactive” in the experiment with CD40, CD40 (gene 958); “inactive” in experiment [8]; “inactive” in experiment [9].
In the case of `COc1nc(C)nc(NC(=O)NS(=O)(=O)c2ccccc2CCC(F)(F)F)n1`, the outcome in experiment [1], in experiment [2], in experiment [3], in experiment [4], in experiment [5] and in experiment [6] was inactive. Besides, the outcome in experiment [7] was “inactive”; in the experiment with CD40, CD40 (gene 958), “inactive”; in experiment [8], “inactive”; in [9], “inactive”. Further, in experiment [6], the AC50 is 23.7 µM (active).
